Source: PubChem (The Scripps Research Institute Molecular Screening Center)
CHRM1 agonist: human M1 muscarinic receptor agonists, primary screen, Fluo-8 calcium fluorescence, CHO-K1 cells, HTS. Muscarinic acetylcholine receptor M1 (Homo sapiens), P11229. CHO-K1 hM1, agonist mode; 0% DMSO, 100% acetylcholine EC100. activation, % at 3 µM. actives 0.33% (n = 360,000). AID 588814, 2011;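 active = activation above the run's mean compound activation plus 3 SD, cut at about 16% in these data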;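 also: peak over basal fluorescence ratio within a 140 s kinetic read after compound addition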
Target sequence (P11229 whole entry, looked up): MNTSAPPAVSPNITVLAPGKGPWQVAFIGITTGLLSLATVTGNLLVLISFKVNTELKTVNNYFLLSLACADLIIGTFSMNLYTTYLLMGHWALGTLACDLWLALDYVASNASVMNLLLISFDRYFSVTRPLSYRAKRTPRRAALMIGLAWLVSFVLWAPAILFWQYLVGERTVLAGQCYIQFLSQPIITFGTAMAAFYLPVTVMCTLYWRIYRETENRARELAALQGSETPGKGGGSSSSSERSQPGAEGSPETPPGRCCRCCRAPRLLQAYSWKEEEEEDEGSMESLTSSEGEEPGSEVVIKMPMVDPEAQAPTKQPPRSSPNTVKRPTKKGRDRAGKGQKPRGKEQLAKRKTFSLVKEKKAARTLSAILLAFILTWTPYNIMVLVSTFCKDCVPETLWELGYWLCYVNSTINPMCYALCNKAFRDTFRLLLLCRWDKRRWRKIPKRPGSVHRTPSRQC
CHRM1 PAM: human M1 muscarinic receptor positive allosteric modulators, primary screen, CHO-K1 cells, Fluo-8 calcium fluorescence, 1536-well; Muscarinic acetylcholine receptor M1 (Homo sapiens), P11229; CHO-K1 hM1, ACh EC20; 0% = ACh EC20, 100% = maximal ACh; activation, % at 3 µM; actives 0.088% (n = 360,000); in the data active = activation above about 19%, passing the limit was not always enough
M1 PAM parental: nonselective calcium activators in parental CHO-K1 cells, primary screen, counter-screen for M1 PAM project, cell-based, Fluo-8 calcium fluorescence, full deck, 1536-well; ATP EC20; 0% at ATP EC20, 100% at ATP max; activation, % at 3 µM; actives 0.02% (n = 360,000); AID 602247, 2012;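 active = activation above the run cutoff, the mean activation of all test compounds plus 3 SD, cut at about 40% in these data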;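 also: peak over basal fluorescence ratio in a 140 s read after ATP addition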
CHRM1 antagonist: human M1 muscarinic receptor antagonists, primary screen, CHO-K1 cells, Fluo-8 calcium fluorescence, 1536-well; Muscarinic acetylcholine receptor M1 (Homo sapiens), P11229; CHO-K1 hM1, ACh EC80 antagonist; inhibition, % at 3 µM; actives 1.3% (n = 360,000); AID 588852, 2011;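 active = percent inhibition above its own plate's cutoff, namely the mean of that plate's compound wells plus 3 SD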;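 also: peak over basal fluorescence ratio during 140 s after agonist addition; 0% = ACh EC80 plus DMSO and 100% = DMSO alone without agonist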
M1 ag parental: counter-screen for M1 agonists: effect in parental CHO-K1 cells; Fluo-8 calcium fluorescence; scaled to maximal ATP response, vehicle zero; AID 602248, 2012; actives 0.48% (n = 360,000); activation, % at 3 µM; in the data active = activation above about 15%;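 also: untransfected CHO-K1 host cells lacking M1 receptor as counterscreen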
CHO-K1 Ca antag: M1 antagonist counterscreen hit in parental CHO-K1 cells; ATP-induced calcium, Fluo-8 fluorescence; inhibition, % at 3 µM; actives 0.6% (n = 360,000); AID 602250;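 active = inhibition above a per-plate cutoff, the plate's mean sample inhibition plus 3 SD, cut at about 24% in these data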;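 also: 0% = DMSO plus EC80 ATP and 100% = DMSO alone without ATP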
* marks the source's active call; other numbers are inactive results. Sampled rows, rich in hits. Any-hit rate of the full collection: about 2.3%.

SMILES	CHRM1 agonist	CHRM1 PAM	M1 PAM parental	CHRM1 antagonist	M1 ag parental	CHO-K1 Ca antag
CN1CCN(C(=O)CN(C2CCCCC2)S(=O)(=O)c2ccc(Br)cc2)CC1	18.1*	-1.7	18.1	1.8	4.8	-8.8
CN(C)N1C(N)=C(C#N)C(c2cccc([N+](=O)[O-])c2)C2=C1CC(C)(C)CC2=O (centres undefined)	-4.2	4.3	11.4	-10.1	0.9	-11.6
CN(C)CCCN(C(=O)c1ccco1)c1nc2c(F)cc(F)cc2s1	7.1	2.0	-9.5	2.9	0.8	-10.5
CC(C)CC1CCCCC1OC(=O)C[N+]1(C)CCCCC1 (centres undefined)	-14.2	-35.6	16.2	95.5*	-0.1	-11.4
CCOc1ccccc1C1C(C(N)=O)=C(C)Nc2nc(CCCO)nn21 (centres undefined)	2.7	5.1	-8.6	-4.2	-0.4	26.7*
O=C(CN1CCCCC1)Nc1ccccc1	-4.5	4.9	8.7	-5.7	0.2	-6.6
Cc1ccc(S(=O)(=O)N2CCC(C(=O)N3CCC[C@H]3C(=O)NC3CCS(=O)(=O)C3)CC2)cc1 (some centres undefined)	-1.7	-17.1	15.2	54.0*	2.2	-0.3
c1ccc(C2[C@H]3CN(Cc4cccnc4)[C@H](c4ccccc4)C34CC2(c2cccnc2)C4)cc1 (some centres undefined)	-10.6	-31.2	-7.7	39.9*	-0.7	-3.0
O=C1c2cccc3c([N+](=O)[O-])ccc(c23)C(=O)N1c1ccccn1	-4.7	-3.1	8.5	20.1	-0.1	10.4
O=C(NC1CCSc2ccccc21)c1cccc(OC(F)F)c1 (centres undefined)	-8.8	5.5	-8.1	-9.6	1.9	-23.5
CCc1nc2ccc(C(=O)N(CC)CCN(C)C)cn2c1N(CC)C(=O)NCCc1ccccc1	-6.4	1.8	9.5	-6.3	-0.1	-7.0
Cc1noc(C)c1COc1ccc(C(=O)NCCc2ccccn2)cc1	-5.7	6.2	13.2	-12.1	2.8	-11.5
COc1ccc(NC(=O)C2Cc3c(-c4cccc(C(C)=O)c4)ccnc3O2)cc1OC (centres undefined)	6.3	-5.1	-16.5	6.3	2.4	23.9*
Nc1ccc2c(c1)Cc1cc([N+](=O)[O-])ccc1-2	5.1	-12.1	9.3	19.7	26.4*	13.4
CCCn1nc(C(=O)Nc2ccc3nc(N4CCOCC4)sc3c2)ccc1=O	1.6	-1.7	-21.8	6.3	1.0	8.9
CC1(c2ccc3c(c2)OCCO3)NC(=O)N(CC(=O)Nc2ccccc2F)C1=O (centres undefined)	11.8	8.9	-18.9	-6.3	0.8	29.7*
S=C(NCC1CCCO1)Nc1cc(Cl)c(Cl)cc1Cl (centres undefined)	-3.3	-1.6	1.5	1.9	2.4	-16.7
CS(=O)(=O)c1nc2c(cc1C#N)CCCC2	-6.3	-8.0	-8.6	7.4	-0.2	5.1
CN1CCC(OC(=O)COc2ccccc2)CC1	-3.1	-18.1	2.3	51.3*	0.0	-2.1
Cc1cc(C)cc(C(=O)N2CCC3(CC2)NCCc2[nH]cnc23)c1	-5.2	4.5	-20.8	-0.3	-0.1	6.1
O=C(Nc1cccc(Cl)c1N1CCCC1)c1ccc([N+](=O)[O-])o1	0.5	7.7	7.6	2.4	-0.2	1.0
COc1ccc(S(=O)(=O)N2CCCOC2CNC(=O)C(=O)NCc2ccncc2)cc1 (centres undefined)	-2.6	5.7	2.3	-11.7	1.4	-3.1
CCN1CCN(c2ccc(N3CCN(S(=O)(=O)c4cc([N+](=O)[O-])ccc4C)CC3)nn2)CC1	-7.9	-26.4	5.4	40.1*	0.4	0.0
O=S(=O)(c1ccc(Cl)cc1)N1CCCC(C(F)(F)F)C1 (centres undefined)	-4.5	-2.1	22.3	19.2	2.0	-15.5
CSc1nc(-c2ccc(N(C)C)cc2)c(C#N)c(=O)n1C	3.4	11.1	-4.0	-4.8	0.3	7.4
SMILES	CHRM1 agonist	CHRM1 PAM	M1 PAM parental	CHRM1 antagonist	M1 ag parental	CHO-K1 Ca antag
Cc1ccc2c(c1)sc(-c1ccc(N(C)C)cc1)[n+]2C	-11.7	-2.9	-14.1	-0.6	-0.1	8.2
Cc1cc(C(=O)COC(=O)c2ccc(O)cc2O)c(C)n1-c1ccc(OC(F)F)cc1	0.9	-10.8	-24.0	27.1	2.6	28.8*
O=C(Cc1ccc(NS(=O)(=O)c2cccc(C(F)(F)F)c2)cc1)NCCN1CCOCC1	-4.7	5.8	7.1	-1.8	1.2	-3.6
COCCNC(=O)C1CCCN(Cc2ccccc2)CC1 (centres undefined)	-7.0	5.4	9.2	-4.6	0.1	-7.1
COc1ccc(-n2c(SCC(=O)N3CCOCC3)nc3ccccc3c2=O)cc1	0.5	7.2	15.5	-5.8	0.1	2.5
CCN(CC(=O)Nc1c(F)cccc1F)C(=O)C1CC(=O)N(CCc2ccc(OC)c(OC)c2)C1 (centres undefined)	-3.3	1.6	2.9	2.8	-0.1	0.3
O=C(COc1ccc2c(-c3ccccc3)cc(=O)oc2c1)Nc1ccc(CCO)cc1	4.9	-11.0	-20.0	23.8	17.8*	25.9*
COc1ccc2nc(C)cc(Sc3nc4ccccc4s3)c2c1	1.1	-4.1	11.4	10.6	28.8*	-0.7
COc1ccc([C@H]2CC(=O)C=C(c3ccc(F)cc3OCc3ccccc3)C2)cc1OC	-0.9	-15.0	1.1	50.5*	2.4	15.7
CCCCN(C)CCNC(=O)CN1C(=O)CSc2ccc(S(=O)(=O)N3CCOCC3)cc21	-6.0	-17.6	0.0	42.5*	0.1	-17.1
CC(C)C(=O)N1CCN(c2ccccc2NC(=O)c2ccc(C#N)cc2F)CC1	-6.4	3.8	4.5	8.8	22.1*	-1.8
Cc1c2cnn(-c3ccccc3)c(=O)c2c(C)n1CCCC(=O)N1CCN(C2CCCCC2)CC1	37.6*	-11.1	16.1	29.5	0.7	-11.6
CCOC(=O)c1ccc(NC(=O)Nc2ccc(F)cc2)cc1	10.3	-14.7	-5.8	21.0*	12.2	48.6*
CCC[C@@H](CN1CCC[C@H]1CN1C(N)=NC[C@H]1CC(C)C)N1C[C@@H]([C@H](C)CC)N(CCc2ccc(Cl)c(Cl)c2)C1=N	-11.1	-28.9	-10.3	38.4*	-0.2	4.8
